In the supplement of paper PMC10849652:
Of roughly 7,900 targets only a part is listed; those with a hit were picked by preference. About 0.6% of all pairs of compound and target were hits. A number with no mark means an inactive call.

Key:
Experiment in all cases: log2 fold change, soluble protein after heating vs DMSO (PISA); higher = thermal stabilisation; K562 cells, 10 uM, 30 min; active = over 0.2 and 3.5 SD of the protein, either way, in both replicates (recomputed)
saracatinib = compound: CN1CCN(CCOc2cc(OC3CCOCC3)c3c(Nc4c(Cl)ccc5c4OCO5)ncnc3c2)CC1 [saracatinib]
Procedure, shortened: (§1)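 Thermal stability values are relative to control samples and come from duplicates. They are expressed as log2 fold changes. For measurement, K562 cells (2×10^6 cells/mL) received 10 μM compound for 30 min, and aliquots were heated for 3 min over 48°C-58°C, pooled, and extracted at 4°C in PBS with 0.5% NP-40. Soluble protein, the supernatant after 21,000xg for 90 min, was quantified by TMTpro 16plex LC-MS/MS with equalised channel sums.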

sotrastaurin = compound: CN1CCN(c2nc(C3=C(c4c[nH]c5ccccc45)C(=O)NC3=O)c3ccccc3n2)CC1 [sotrastaurin]
Procedure, shortened: as §1

alvocidib = compound: CN1CC[C@H](c2c(O)cc(O)c3c(=O)cc(-c4ccccc4Cl)oc23)[C@H](O)C1 [alvocidib]
Procedure, shortened: as §1

Tubastatin A = compound: CN1CCc2c(c3ccccc3n2Cc2ccc(C(=O)NO)cc2)C1 [Tubastatin A]
Procedure, shortened: as §1

[1] = compound: CNC(=O)C1=CC=CC=C1NC2=NC(=NC=C2Cl)NC3=C(C=C(C=C3)N4CCOCC4)OC
Procedure, shortened: as §1

defactinib = compound: CNC(=O)c1ccc(Nc2ncc(C(F)(F)F)c(NCc3nccnc3N(C)S(C)(=O)=O)n2)cc1 [defactinib]
Procedure, shortened: as §1

rucaparib = compound: CNCc1ccc(-c2[nH]c3cc(F)cc4c3c2CCNC4=O)cc1 [rucaparib]
Procedure, shortened: as §1

[2] = compound: CNc1nc(-c2ccc3c(N)n[nH]c3c2)cc(N2C[C@@H](C(=O)NC3CCCCC3)CC[C@H]2C)n1
Procedure, shortened: as §1

encorafenib = compound: COC(=O)N[C@@H](C)CNc1nccc(-c2cn(C(C)C)nc2-c2cc(Cl)cc(NS(C)(=O)=O)c2F)n1 [encorafenib]
Procedure, shortened: as §1

[3] = compound: COC(=O)[C@H](CCSC)NC(=O)C1=C(C=C(C=C1)NC[C@H](CS)N)C2=CC=CC=C2
Procedure, shortened: as §1

UniProt O95273, sequence (O95273 whole entry, looked up): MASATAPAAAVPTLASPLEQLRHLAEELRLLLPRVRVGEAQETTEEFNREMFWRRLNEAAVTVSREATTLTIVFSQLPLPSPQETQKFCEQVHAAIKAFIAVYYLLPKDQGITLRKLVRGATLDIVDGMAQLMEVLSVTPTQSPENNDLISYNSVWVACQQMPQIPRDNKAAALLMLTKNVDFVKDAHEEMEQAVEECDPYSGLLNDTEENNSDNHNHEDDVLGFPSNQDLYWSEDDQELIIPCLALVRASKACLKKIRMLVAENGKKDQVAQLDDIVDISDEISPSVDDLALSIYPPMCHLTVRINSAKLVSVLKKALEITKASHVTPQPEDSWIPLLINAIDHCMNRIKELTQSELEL
UniProt P41240, sequence (P41240 whole entry, looked up): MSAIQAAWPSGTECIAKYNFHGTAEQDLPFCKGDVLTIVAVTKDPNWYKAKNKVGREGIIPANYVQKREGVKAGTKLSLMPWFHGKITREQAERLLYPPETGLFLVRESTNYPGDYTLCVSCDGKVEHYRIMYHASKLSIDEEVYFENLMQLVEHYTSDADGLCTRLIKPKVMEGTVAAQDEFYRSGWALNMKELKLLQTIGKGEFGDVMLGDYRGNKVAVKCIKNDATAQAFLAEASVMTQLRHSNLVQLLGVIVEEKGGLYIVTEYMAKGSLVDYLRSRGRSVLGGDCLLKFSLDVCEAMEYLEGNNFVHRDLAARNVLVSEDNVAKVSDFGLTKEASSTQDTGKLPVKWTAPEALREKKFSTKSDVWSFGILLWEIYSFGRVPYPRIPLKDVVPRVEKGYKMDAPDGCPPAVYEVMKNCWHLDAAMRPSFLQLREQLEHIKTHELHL
UniProt Q5T6V5, sequence (Q5T6V5 whole entry, looked up): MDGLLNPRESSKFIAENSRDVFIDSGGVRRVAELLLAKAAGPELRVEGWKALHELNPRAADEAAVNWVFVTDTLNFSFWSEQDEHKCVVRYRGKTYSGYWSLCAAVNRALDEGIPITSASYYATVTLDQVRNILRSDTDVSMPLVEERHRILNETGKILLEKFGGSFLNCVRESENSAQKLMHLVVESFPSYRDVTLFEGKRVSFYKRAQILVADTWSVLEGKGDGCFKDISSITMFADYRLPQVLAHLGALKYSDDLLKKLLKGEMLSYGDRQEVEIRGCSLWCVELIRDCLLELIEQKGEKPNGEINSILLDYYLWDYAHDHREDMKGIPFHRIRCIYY
UniProt P19397, sequence (P19397 whole entry, looked up): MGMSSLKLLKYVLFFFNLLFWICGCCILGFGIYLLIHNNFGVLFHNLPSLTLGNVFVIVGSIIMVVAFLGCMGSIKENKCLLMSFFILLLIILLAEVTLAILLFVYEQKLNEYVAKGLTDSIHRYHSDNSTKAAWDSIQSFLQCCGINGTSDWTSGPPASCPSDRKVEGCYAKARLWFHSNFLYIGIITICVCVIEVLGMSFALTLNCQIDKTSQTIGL
UniProt Q96JB5, sequence (Q96JB5 whole entry, looked up): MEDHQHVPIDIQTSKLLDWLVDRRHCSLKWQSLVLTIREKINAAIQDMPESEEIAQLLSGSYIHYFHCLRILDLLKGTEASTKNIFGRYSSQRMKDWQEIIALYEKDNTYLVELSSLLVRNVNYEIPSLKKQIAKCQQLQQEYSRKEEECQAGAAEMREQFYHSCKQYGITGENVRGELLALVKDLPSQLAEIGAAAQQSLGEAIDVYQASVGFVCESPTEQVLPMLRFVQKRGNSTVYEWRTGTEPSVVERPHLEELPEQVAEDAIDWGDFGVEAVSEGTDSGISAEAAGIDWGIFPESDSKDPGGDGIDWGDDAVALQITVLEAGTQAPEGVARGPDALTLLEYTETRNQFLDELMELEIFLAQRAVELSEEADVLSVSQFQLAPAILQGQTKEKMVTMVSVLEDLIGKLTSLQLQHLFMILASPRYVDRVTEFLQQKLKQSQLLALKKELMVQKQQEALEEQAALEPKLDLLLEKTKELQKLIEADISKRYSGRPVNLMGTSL
UniProt O75208, sequence (O75208 whole entry, looked up): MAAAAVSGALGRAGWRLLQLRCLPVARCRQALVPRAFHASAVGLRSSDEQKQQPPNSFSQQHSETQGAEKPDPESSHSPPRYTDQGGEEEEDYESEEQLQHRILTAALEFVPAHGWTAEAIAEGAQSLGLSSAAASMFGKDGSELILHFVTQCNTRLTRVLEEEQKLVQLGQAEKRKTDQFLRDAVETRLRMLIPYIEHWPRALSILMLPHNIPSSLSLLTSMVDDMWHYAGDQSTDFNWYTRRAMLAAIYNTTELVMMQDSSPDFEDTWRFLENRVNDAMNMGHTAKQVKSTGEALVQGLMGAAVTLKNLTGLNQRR
UniProt Q96KP4, sequence (Q96KP4 whole entry, looked up): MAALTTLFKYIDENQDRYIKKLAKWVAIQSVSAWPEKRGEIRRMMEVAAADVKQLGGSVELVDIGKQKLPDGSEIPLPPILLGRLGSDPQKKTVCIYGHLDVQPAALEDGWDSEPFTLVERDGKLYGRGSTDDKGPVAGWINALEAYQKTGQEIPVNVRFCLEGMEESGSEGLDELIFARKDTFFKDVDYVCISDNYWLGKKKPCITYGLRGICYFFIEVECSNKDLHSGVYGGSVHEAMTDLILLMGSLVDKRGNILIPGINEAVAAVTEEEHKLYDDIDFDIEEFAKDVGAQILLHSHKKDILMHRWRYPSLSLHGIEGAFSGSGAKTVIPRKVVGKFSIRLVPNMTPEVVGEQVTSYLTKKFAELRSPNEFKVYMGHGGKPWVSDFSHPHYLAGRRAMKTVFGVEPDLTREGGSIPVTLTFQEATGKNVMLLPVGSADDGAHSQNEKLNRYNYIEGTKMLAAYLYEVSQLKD
UniProt Q00534, sequence (Q00534 whole entry, looked up): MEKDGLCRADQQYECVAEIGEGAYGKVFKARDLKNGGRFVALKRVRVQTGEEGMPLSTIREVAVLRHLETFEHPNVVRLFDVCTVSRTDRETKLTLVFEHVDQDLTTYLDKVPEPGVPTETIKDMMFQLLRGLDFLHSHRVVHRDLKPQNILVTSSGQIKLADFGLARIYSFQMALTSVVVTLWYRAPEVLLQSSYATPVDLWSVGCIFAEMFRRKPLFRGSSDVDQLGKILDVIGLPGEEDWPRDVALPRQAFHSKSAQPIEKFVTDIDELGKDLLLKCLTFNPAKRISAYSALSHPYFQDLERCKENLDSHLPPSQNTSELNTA
UniProt Q9BSQ5, sequence (Q9BSQ5 whole entry, looked up): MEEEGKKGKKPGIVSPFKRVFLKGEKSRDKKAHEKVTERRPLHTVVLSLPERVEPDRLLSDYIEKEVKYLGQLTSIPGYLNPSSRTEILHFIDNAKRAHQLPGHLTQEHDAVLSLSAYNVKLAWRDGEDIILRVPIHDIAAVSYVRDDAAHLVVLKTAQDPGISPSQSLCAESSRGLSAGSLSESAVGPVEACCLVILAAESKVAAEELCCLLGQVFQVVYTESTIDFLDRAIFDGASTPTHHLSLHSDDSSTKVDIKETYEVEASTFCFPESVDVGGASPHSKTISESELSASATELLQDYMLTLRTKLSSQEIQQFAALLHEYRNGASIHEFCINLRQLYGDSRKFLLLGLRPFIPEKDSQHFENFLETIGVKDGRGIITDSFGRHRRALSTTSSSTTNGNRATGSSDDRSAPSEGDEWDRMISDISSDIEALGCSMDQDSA
UniProt Q6NZI2, sequence (Q6NZI2 whole entry, looked up): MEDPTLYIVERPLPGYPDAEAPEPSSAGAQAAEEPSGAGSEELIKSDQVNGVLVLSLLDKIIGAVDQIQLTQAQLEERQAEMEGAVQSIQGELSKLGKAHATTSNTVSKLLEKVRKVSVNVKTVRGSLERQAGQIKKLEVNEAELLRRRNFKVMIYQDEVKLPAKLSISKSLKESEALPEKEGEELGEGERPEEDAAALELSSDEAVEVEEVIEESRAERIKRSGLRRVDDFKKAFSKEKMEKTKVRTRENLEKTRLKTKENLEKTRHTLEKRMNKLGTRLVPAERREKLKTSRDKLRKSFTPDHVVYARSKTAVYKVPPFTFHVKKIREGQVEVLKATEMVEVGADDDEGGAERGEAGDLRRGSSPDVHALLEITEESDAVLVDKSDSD
UniProt Q12996, sequence (Q12996 whole entry, looked up): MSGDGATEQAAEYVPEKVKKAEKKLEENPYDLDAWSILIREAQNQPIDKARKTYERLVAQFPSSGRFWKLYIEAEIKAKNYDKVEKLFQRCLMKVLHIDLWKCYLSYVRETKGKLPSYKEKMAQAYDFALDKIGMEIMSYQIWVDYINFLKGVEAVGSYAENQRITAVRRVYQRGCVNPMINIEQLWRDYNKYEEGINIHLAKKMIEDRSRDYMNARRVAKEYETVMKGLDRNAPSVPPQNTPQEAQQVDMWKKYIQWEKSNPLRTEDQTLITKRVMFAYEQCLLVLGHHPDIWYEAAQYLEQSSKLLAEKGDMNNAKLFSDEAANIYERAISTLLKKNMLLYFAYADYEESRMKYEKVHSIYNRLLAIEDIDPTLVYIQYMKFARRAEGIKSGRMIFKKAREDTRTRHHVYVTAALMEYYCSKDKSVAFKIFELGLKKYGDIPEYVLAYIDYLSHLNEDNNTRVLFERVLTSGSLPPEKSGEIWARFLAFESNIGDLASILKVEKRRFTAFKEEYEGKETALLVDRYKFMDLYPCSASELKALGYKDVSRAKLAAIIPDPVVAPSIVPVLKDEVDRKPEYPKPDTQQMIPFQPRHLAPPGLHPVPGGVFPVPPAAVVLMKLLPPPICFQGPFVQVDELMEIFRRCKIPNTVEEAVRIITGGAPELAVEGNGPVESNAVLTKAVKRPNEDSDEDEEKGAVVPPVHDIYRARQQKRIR
UniProt P08962, sequence (P08962 whole entry, looked up): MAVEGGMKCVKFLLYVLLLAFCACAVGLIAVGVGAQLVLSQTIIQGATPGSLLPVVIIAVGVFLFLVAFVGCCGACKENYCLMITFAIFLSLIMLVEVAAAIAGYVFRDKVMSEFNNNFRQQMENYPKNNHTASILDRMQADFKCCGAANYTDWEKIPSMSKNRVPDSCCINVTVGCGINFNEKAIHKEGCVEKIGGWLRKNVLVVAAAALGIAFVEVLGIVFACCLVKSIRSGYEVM
UniProt P14854, sequence (P14854 whole entry, looked up): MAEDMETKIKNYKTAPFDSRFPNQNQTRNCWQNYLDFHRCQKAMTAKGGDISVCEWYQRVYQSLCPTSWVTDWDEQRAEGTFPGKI

Target | log2 fold change (saracatinib) | log2 fold change (sotrastaurin) | log2 fold change (alvocidib) | log2 fold change (Tubastatin A) | log2 fold change [1] | log2 fold change (defactinib) | log2 fold change (rucaparib) | log2 fold change [2] | log2 fold change (encorafenib) | log2 fold change [3]
CIT isoform 4 (UniProt O14578) | -0.044 | -0.033 | 0.001 | 0.074 | 0.054 | -0.034 | -0.202 | -0.055 | -0.025 | -0.001
CASP3 (UniProt P42574) | 0.107 | 0.048 | 0.005 | 0.066 | -0.024 | -0.002 | -0.062 | 0.001 | -0.014 | -0.004
CAVIN1 (UniProt Q6NZI2) | -0.065 | -0.053 | 0.101 | 0.159 | -0.015 | 0.226 | 0.098 | 0.119 | 0.122 | 0.034
CD53 (UniProt P19397) | -0.22 | 0.087 | -0.06 | 0.009 | -0.21 | -0.069 | -0.032 | 0.125 | -0.006 | 0.051
CBX1 (UniProt P83916) | 0.073 | -0.037 | -0.026 | 0.035 | -0.018 | -0.143 | -0.01 | -0.02 | -0.043 | 0
CSNK1D (UniProt P48730) | -0.047 | -0.038 | 0.063 | 0.039 | 0.111 | 0.045 | 0.032 | -0.038 | 0.06 | -0.012
CSTF2 (UniProt P33240) | -0.02 | 0.105 | 0.045 | -0.064 | -0.023 | 0.023 | 0.034 | -0.092 | -0.08 | -0.028
C4A (UniProt P0C0L4) | 0.108 | 0.268 | 0.052 | -0.039 | -0.021 | 0.072 | -0.075 | -0.188 | -0.047 | -0.039
CPT1A (UniProt P50416) | 0.021 | 0.075 | 0.578 (active) | 0.142 | 0.161 | -0.087 | 0.054 | 0.148 | 0.069 | -0.04
COPS4 (UniProt Q9BT78) | 0.028 | 0.008 | -0.071 | -0.011 | -0.005 | -0.015 | 0.004 | -0.006 | -0.001 | -0.007
CSTF3 (UniProt Q12996) | 0.001 | 0.045 | 0.078 | -0.08 | 0.043 | 0.173 | 0.088 | -0.051 | -0.022 | 0.002
CRYM-AS1 (UniProt A6NIL9) | -0.092 | -0.041 | 0.063 | 0.119 | -0.347 | -0.065 | -0.356 | 0.103 | 0.024 | -0.078
CCM2 isoform 2 (UniProt Q9BSQ5) | -0.01 | 0.056 | -0.022 | 0.073 | -0.061 | -0.107 | 0.03 | 0.087 | 0.118 | -0.033
CAMKK2 (UniProt Q96RR4) | 0.03 | -0.042 | 0.048 | 0.105 | 0.36 | -0.104 | -0.084 | -0.101 | 0.057 | 0.057
CPSF3 (UniProt Q9UKF6) | 0.009 | -0.086 | -0.052 | 0.04 | 0.07 | -0.098 | -0.011 | -0.049 | 0.03 | -0.009
COX6B1 (UniProt P14854) | 0.024 | -0.012 | 0.039 | -0.069 | 0.015 | -0.023 | 0.022 | -0.061 | -0.043 | 0.008
CCNDBP1 (UniProt O95273) | 0.078 | -0.209 | -0.007 | 0.001 | 0.115 | -0.107 | -0.002 | -0.04 | 0.062 | -0.027
CSK (UniProt P41240) | -0.01 | -0.069 | -0.102 | 0.048 | 0.097 | -0.105 | -0.008 | 0.007 | 0.013 | -0.048
COX15 (UniProt Q7KZN9) | 0.071 | 0.004 | -0.015 | -0.009 | -0.008 | -0.003 | -0.236 (active) | -0.017 | 0.023 | 0.002
CDK6 (UniProt Q00534) | 0.002 | -0.005 | 0.01 | 0.022 | 0.016 | -0.029 | 0.065 | -0.02 | 0.011 | 0.004
CNDP2 (UniProt Q96KP4) | -0.016 | -0.003 | -0.062 | -0.226 (active) | -0.014 | -0.006 | -0.041 | 0.028 | 0.001 | 0.124
CHAC2 (UniProt Q8WUX2) | -0.016 | -0.028 | -0.075 | -0.02 | -0.02 | -0.07 | 0.122 | -0.05 | 0.237 | 0.025
COQ9 (UniProt O75208) | -0.009 | -0.052 | -0.041 | -0.045 | -0.047 | -0.045 | 0.001 | 0.042 | -0.013 | -0.016
C9orf64 (UniProt Q5T6V5) | -0.053 | -0.124 | -0.177 | 0.036 | -0.04 | -0.067 | 0.377 (active) | -0.018 | 0.047 | 0.016
CD63 (UniProt P08962) | 0.021 | 0.017 | 0.01 | -0.005 | 0 | -0.006 | -0.018 | -0.01 | 0.049 | 0.015
CHCHD1 (UniProt Q96BP2) | -0.069 | 0.059 | 0.009 | -0.025 | 0.132 | 0.017 | 0.114 | 0.04 | -0.037 | -0.024
CCNK isoform 4 (UniProt O75909) | -0.072 | 0.135 | 0.022 | 0.057 | -0.147 | 0.043 | 0.066 | -0.019 | 0.029 | 0.003
CEPT1 (UniProt Q9Y6K0) | 0.015 | 0.033 | 0.029 | 0.042 | 0.001 | -0.005 | -0.126 | -0.056 | 0.052 | -0.056
CDK5RAP3 isoform 4 (UniProt Q96JB5) | -0.009 | -0.099 | -0.066 | 0.024 | 0.035 | -0.045 | -0.029 | 0.002 | 0.033 | -0.043
